Assay outcomes deposited in PubChem by National Center for Advancing Translational Sciences (NCATS).
In the library only some 0.99% were active in any assay of this set; here they are far more common.
L3MBTL1 inh – inhibitors of human L3MBTL1; Q9Y468; AlphaScreen L3MBTL1–H3K9me1 peptide binding; Potency, µM (titrated, usually from 57.1 µM), inactives show top-dose activity, negative = inhibition, hits mostly inhibitors; 0.66% of 230,000 active; further: on the % scale 0 is the no-effect control and ±100 the full control effect; nearly all actives have a fitted effect of over 60% in size
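Displacement of a biotinylated histone H3(1-15) peptide monomethylated at Lys9 (75 nM) from L3MBTL1 (50 nM) was measured by AlphaScreen after a 30 min room-temperature compound incubation; cefsulodin titration served as intraplate control.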
FEN1 inh-1 – human FEN1 inhibition | Potency, µM (top dose mostly 114 µM), for inactives: top-dose activity change, negative = inhibition, most hits filed as inhibitors | P39748 | Recombinant FEN1 flap cleavage, fluorescence, 15 min | AID 588795 | 0.35% of 390,000 active; further: on the % scale 0 is the no-effect control and ±100 the full control effect; nearly all actives have a fitted effect of over 65% in size
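Read-out was taken twice, immediately and after 15 min, following addition of 50 nM substrate to 10 nM FEN1 that had sat with test compound for 15 min at room temperature. Curves came from a four-parameter Hill model.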
RECQ1 inh – blocks DNA unwinding by human RECQ1. P46063. RECQ1 DNA unwinding, red fluorescence kinetic read. Potency, µM (top dose mostly 57.3 µM), for the others: at the highest dose activity, negative = inhibition, usual class: inhibitors. 0.54% of 240,000 active. AID 2549;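 further: plate controls were vehicle for no effect and no enzyme for full effect; nearly all actives have a fitted effect of over 30% in size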
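RECQ1T1 50 nM; forked duplex (20 bp + 30-nt ss tails) 200 nM, ATP 2 mM final; pH 8.0, 2 mM MgCl2, 2.5 ug/ml poly(dI-dC); 15 min compound preincubation; discontinuous kinetic read over 2 h at RT.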
WRN helicase inh-1 – inhibitors of human WRN helicase; Q14191; WRN helicase unwinding, fluorescent forked duplex, kinetic; Potency, µM (top dose mostly 114 µM), inactives show at the highest dose activity change, negative = inhibition, hits mostly inhibitors; 0.46% of 360,000 active; AID 651768; further: on the % scale 0 is the no-effect control and ±100 the full control effect; nearly all actives have a fitted effect of over 55% in size
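Fluorescence dequenching readout, ex 525 nm/em 598 nm, kinetic mode: forked duplex DNA (100 nM final) with adjacent fluorophore and quencher unwound by WRN (20 nM final) with 2 mM ATP. Compound preincubation 15 min, room temperature.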
BLM helicase inh-1 – blocks DNA unwinding by human BLM helicase; recombinant BLM DNA unwinding, fluorescence dequenching; Potency, µM (titrated, usually from 56.1 µM), without a hit: at the highest dose activity change, negative = inhibition, usual class: inhibitors; AID 2528; 0.2% of 350,000 active; P54132;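 further: plate controls were vehicle for no effect and no enzyme for full effect; nearly all actives have a fitted effect of over 35% in size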
FEN1 inh-2 – confirmation of human FEN1 inhibitors. FEN1 flap cleavage, TAMRA/BHQ2 fluorogenic DNA substrate. shares compounds with FEN1 inh-1. Potency, µM, hits mostly inhibitors. 79% of 880 active; further: nearly all actives have a fitted effect of over 60% in size
WRN helicase inh-2 – confirmation of human WRN helicase inhibitors; shares compounds with WRN helicase inh-1; 63% of 610 active; AID 720497; Potency, µM (titrated, usually from 57.1 µM), for inactives: at the top dose activity, negative = inhibition, hits mostly inhibitors; WRN helicase DNA unwinding, fluorescence kinetic; further: nearly all actives have a fitted effect of over 65% in size
TO displacement – counter-screen for WRN helicase inhibitors: DNA binding | shares compounds with WRN helicase inh-1 | thiazole orange DNA binding displacement, fluorescence | Potency, µM (titrated, usually from 57.1 µM), for the others: top-dose activity change, negative = inhibition, most hits filed as inhibitors | 10% of 610 active;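 further: drop in dye fluorescence marks compound binding to DNA; on the % scale 0 is the no-effect control and ±100 the full control effect; nearly all actives have a fitted effect of over 60% in size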
BLM helicase inh-2 – BLM helicase inhibition, WRN selectivity check; shares compounds with WRN helicase inh-1; Recombinant BLM helicase DNA unwinding, red fluorescence; Potency, µM (top dose mostly 57.1 µM), inactives show at the highest dose activity change, negative = inhibition, usual class: inhibitors; 60% of 610 active; AID 720503; further: nearly all actives have a fitted effect of over 60% in size
* marks the source's active call; other numbers are inactive results; i = inactive; ? = inconclusive; . = no result given; [ ] = another dose, or the depositor's remark. The call rests on the fitted dose curve; in most records, active means well fitted curve in the direction sought with a large enough effect; inconclusive means small, poorly fitted or top-dose-only effect, or another doubt; inactive means no such curve, though single readings can be large; an effect the other way counts as inactive or inconclusive. Potency means the concentration at half of the fitted maximal effect.

SMILES | L3MBTL1 inh | FEN1 inh-1 | RECQ1 inh | WRN helicase inh-1 | BLM helicase inh-1 | WRN helicase inh-2 | TO displacement | BLM helicase inh-2 | others
Cc1cc(/C=C2\C(=O)NC(=O)N(c3ccccc3F)C2=O)c(C)n1-c1cc(C(=O)O)cc(C(=O)O)c1 | . | ? | . | 40µM* | 44% | ? | -8% | -4%
CN1CCN(c2ncnc3c2cnn3C)CC1 | 1% | 19% | -8% | 0% | 0% | . | . | .
Cc1ccc(N2C(=O)NC(=O)/C(=C\c3cnc(-c4ccccc4)nc3)C2=O)cc1 | 1% | -2% | -3% | ? | 7% | . | . | .
CCc1ccc(N2NC(=O)/C(=C/C=C/c3ccco3)C2=O)cc1 | -10% | -16% | -11% | ? | -15% | . | . | .
O=C1NC(=S)NC(=O)C1=Cc1cccc2cc3ccccc3cc12 | -1% | ? | -4% | ? | -5% | ? | -5% | ?
CN1C(=O)/C(=C\c2ccc(Br)s2)C(=O)NC1=S | -5% | ? | . | 18µM* | -4% | ? | -4% | ?
C=CCc1cc(C=C2C(=O)N(C)C(=O)N(C)C2=O)cc(OCC)c1OCc1ccccc1 | 32% | -8% | -4% | 45µM* | -2% | -18% | -17% | ?
Cc1ccc(N2C(=O)NC(=O)/C(=C\c3cccn3C(C)(C)C)C2=O)cc1 | -2% | 5% | 4% | 3% | -1% | . | . | .
COC(=O)C1=C(c2ccc3ccccc3c2)C[C@@H]2CC[C@H]1N2C(=O)NCCNC(C)=O | 4% | -8% | . | -4% | . | . | . | .
O=C(O)Cn1cc(/C=C2\C(=O)NC(=O)N(Cc3ccco3)C2=O)c2ccccc21 | 5µM* | 79µM* | 14µM* | 40µM* | 77% | . | . | . | FEN1 inh-2=67*
COc1ccc(C(=O)C23CN4CN(CN(C4)C2)C3)cc1 | . | -6% | i | 3% | -3% | . | . | .
O=C=NC1CCCCC1 | . | . | 15% | . | . | . | . | .
O=C(O)Cn1cc(/C=C2\C(=O)NC(=O)N(c3ccc(Br)cc3)C2=O)c2ccccc21 | . | ? | . | ? | 1% | -27% | -4% | 17µM*
O=C1NC(=O)C(=Cc2ccccc2[N+](=O)[O-])C(=O)N1 | . | 8% | . | 40µM* | . | 5% | -2% | 0%
O=C1NC(=O)N(Cc2ccccc2)C(=O)/C1=C\c1ccco1 | ? | 45µM* | ? | 32µM* | ? | . | . | . | FEN1 inh-2=76*
Cc1ccc2c(c1Cl)NC(C(=O)O)C1CC(Sc3ccccc3[N+](=O)[O-])C(Cl)C21 (centres undefined) | . | ? | -28% | -9%[11.6 µM] | -16% | . | . | .
COCCOC(=O)C1=C(N)Oc2c(c(=O)oc3ccccc23)C1c1ccncc1 (centres undefined) | -7% | -9% | 6% | 0% | 0% | . | . | .
CCOP(=S)(OCC)O/N=C(\C#N)c1ccccc1Cl | . | . | -12% | . | -13% | . | . | .
N[C@H](CCCP(=O)(O)O)C(=O)O | . | . | 10% | . | -5% | . | . | .
O=c1[nH]c(=O)n(Cc2ccco2)c(O)c1C=NCc1ccco1 | ? | -22% | -2% | -5%[11.6 µM] | -9% | . | . | .
Cn1cccc1/C=C1\C(=O)NC(=O)N(Cc2ccccc2)C1=O | . | -1% | ? | ? | -20% | ? | -13% | ?
COC(=O)C1C(C(=O)O)C2(Cl)C(Cl)=C(Cl)C1(Cl)C2(Cl)Cl (centres undefined) | . | -10% | . | -6% | . | . | . | .
COc1ccc(CN2C(=O)NC(=O)/C(=C/c3ccoc3)C2=O)cc1 | ? | 22µM* | ? | 40µM* | -20% | 7.6µM* | -3% | 2.4µM* | FEN1 inh-2=76*
COc1cccc2c1C(=O)c1c(O)c3c(c(O)c1C2=O)CC(O)(C(C)=NO)CC3OC1CC(N)C(O)C(C)O1 (centres undefined) | . | ? | . | 2.7µM* | . | 22µM* | 163% | 22µM* | FEN1 inh-2=30*
CCCCN1C(=O)/C(=C/C=C/c2ccco2)C(=O)NC1=S | 3.5µM* | 25µM* | 14µM* | 2.7µM* | 41% | 12µM* | 83% | 6.8µM* | FEN1 inh-2=34*
SMILES | L3MBTL1 inh | FEN1 inh-1 | RECQ1 inh | WRN helicase inh-1 | BLM helicase inh-1 | WRN helicase inh-2 | TO displacement | BLM helicase inh-2 | others
O=C1C(=Cc2cn(-c3ccccc3)nc2-c2ccc(OCc3ccc(Cl)cc3)cc2)SC(=S)N1CCS(=O)(=O)O | . | . | . | 14µM* | . | 11µM* | ? | 3.8µM*
CCCc1ccc(OCC(=O)Nc2ccc(Cl)cc2C(=O)c2ccccc2)cc1 | . | 4% | . | . | -4% | . | . | .
N#Cc1c(/N=C/C2C(=O)NC(=S)NC2=O)sc2c1CCCC2 | -7% | -7% | 0% | -30% | -4% | . | . | .
Cc1ccc(Sc2ccc(C=C3C(=O)N(C)C(=O)N(C)C3=O)o2)cc1 | -16% | -1% | i | ? | -1% | . | . | .
CC(C)(O)[C@H]1O[C@@H]2CC[C@]3(C)[C@@]4(C)c5[nH]c6ccccc6c5C[C@@H]4CC[C@]3(O)C2=CC1=O | . | . | 0% | . | -6% | . | . | .
CN(CCOc1ccc(C=C2C(=O)NC(=O)NC2=O)cc1)c1ccccn1 | 7% | -32% | 14% | -7% | -1% | . | . | .
O=C1NC(=O)C(=Cc2ccc(SC3CCCCC3)o2)C(=O)N1 | ? | ? | ? | ? | -17% | . | . | .
Cc1cc(/C=C2\C(=O)NC(=O)N(C)C2=O)c(C)n1-c1ccc2c(c1)OCO2 | -12% | -2% | -2% | -15% | -12% | . | . | .
CC1=C(O)C(=O)C=C2C1=CC=C1C2(C)CCC2(C)C3CC(C)(C(=O)O)CCC3(C)CCC12C (centres undefined) | . | 40µM* | . | 25µM* | . | ? | -19% | 22µM*
O=C1NC(=O)N(c2ccccc2)C(=O)/C1=C\c1ccc([N+](=O)[O-])s1 | . | 32µM* | ? | 28µM* | -6% | ? | -15% | 17µM* | FEN1 inh-2=19*
O=C(CCc1ccccc1)N1Cc2cc(N3CCOCC3)ccc2-n2nncc2C1 | . | . | . | -1% | . | . | . | .
CC(Cc1ccc(O)cc1)NCC(O)c1ccc(O)c(O)c1 (centres undefined) | . | . | . | 25µM* | . | 14µM* | -6% | 6.1µM*
CCCCN1C(=O)/C(=C\c2ccco2)C(=O)N(CCc2ccccc2)C1=O | ? | 56µM* | 32µM* | 32µM* | ? | ? | -9% | 22µM*
N#Cc1c(-c2csc(-c3no[n+]([O-])c3C#N)c2)no[n+]1[O-] | . | . | . | . | . | ? | -15% | ?
